SMILES strings stand for the structures. Among all 69,000 compounds or so, about 8,600 (12%) showed an effect of 50% or more. The full list was thinned out, with strong results kept by preference.

The test system of this assay is Plasmodium berghei. Kind of assay: Screen against P. berghei liver stage (PbLuc), transformed with Luciferase, at 10uM. The format is functional, HepG2. The note with it: tested at 10 uM.
Consider `Cc1cc(NC(=O)CN2CCCC(Cn3nc(C)nc3C)C2)n(C)n1` (configuration not stated), for which the INHIBITION is recorded as -22.15%.
For `COc1nn(C)cc1C(=O)N1CCC(C)CC1` the value was 49.9%; for `O[C@H]1[C@H](NCCc2ccccn2)c2ccccc2C12CCNCC2`, 28.7%.
For `CCN1CCN(c2ncnc3c2CCN(C(=O)C2CC2)C3)CC1` the value was 61.1%.
For `CCC1=NC(SCC(=O)c2ccc(C)cc2)c2cc(CC)sc2N1` (configuration not stated) the value was 39.1%; for `Cc1ncnc2c1CCN(C(=O)CN(C)C)CC2`, 46.7%; for `CSc1ccccc1CN1CCn2nc(CNC(=O)N(C)C)cc2C1`, 4.97%.
`Cn1cccc1C(=O)NC1(C(=O)NCC2CC2)CCCC1`: the INHIBITION is 8.38%.
`COCCC(=O)N1CCOCC(Cc2ccc3c(ccn3C)c2)C1` (configuration not stated): the INHIBITION stood at 17.475%.
For `Cn1c(C2CC2)nc2c1CCN(CCOc1cccc(F)c1)C2` the value was 11.9%; for `CCc1ccc(C2NCCc3cc4c(cc32)OCCO4)cc1` (configuration not stated), 51.5%.
For `CCCN1CCN(Cc2cccc(OCC(N)=O)c2)[C@H]2CS(=O)(=O)C[C@H]21` the value was 36.8%.
In the case of `Cc1nn(C)c2c(=O)n(C(C)C)c(NCC3CCCO3)nc12` (configuration not stated) it was 3.58%.
`CSc1nccc(NCc2cc3n(n2)CCCN(C(=O)C2CCC2)C3)n1`: the INHIBITION is recorded as 15.9%.
For `CCOc1cc(CNCc2cnc(C)cn2)c(Cl)cc1OC(C)C` the value was 63.5%; for `CC(Cn1ccnc1)NC(=O)N(C)Cc1ccc2c(c1)OCO2` (configuration not stated), 7.12%.
In the case of `Cc1ccc(NC2CCN(C(=O)c3ccc4c(c3)CCC4)CC2)nn1` it was 18.2%; in that of `CCC(=O)N1CCC(n2cc(C(C)(C)O)nn2)CC1`, 42.1%.
In the case of `CC(=O)N1CCC2(CC1)CN(C(=O)[C@@H]1CSCN1)c1ccc(Cl)cc12` it was 30.5%; in that of `CC(=O)Nc1nc(C2CN(C(=O)C3CCC3)C2)cs1`, 37.6%.
Consider `CC(NC(=O)NCCCn1ccnc1)c1nncn1C` (configuration not stated), for which the INHIBITION turned out to be -6.61%.
For `Cn1cc(CCC(=O)NC(c2ccc(F)cc2)C(F)(F)F)cn1` (configuration not stated) the value was -4.52%; for `CN1C[C@@H]2COC[C@]2(C(=O)NCCc2cccs2)C1`, 34.6%.
For `Cc1nccn1-c1cccc(C2CCCN(C(=O)c3cc[nH]n3)C2)n1` (configuration not stated) the value was 53.8%.
For `c1cncc(OCC2CN(Cc3nccs3)Cc3nccn3C2)c1` (configuration not stated) the value was 8.52%.
On to `O=C1O[C@@H]2CN(c3cnccn3)C[C@@H]2N1CCCc1ccc(F)cc1`, for which the INHIBITION is given as 9.4%.
For `CS(=O)(=O)N1C[C@H]2CC[C@@H](C1)N(C(=O)CCc1ccsc1)C2` the value was -34.8%; for `CC(=O)Nc1nc(C2CCN(C(C)C)CC2)cs1`, 23.4%.
In the case of `CN(Cc1ccco1)[C@@H]1CN(C(=O)c2ccnnc2)C[C@@H]2CCCO[C@@H]21` it was 18.5%; in that of `c1cnnc(N2CCCC(NCc3nc(-c4cccs4)no3)C2)c1` (configuration not stated), 60.3%; in that of `Cc1cnn(CC2CCCN2CCc2nc3ccccc3c(=O)[nH]2)c1` (configuration not stated), 61.3%.
In the case of `Cc1nc(C)n(CC2CCCN2Cc2nc(-c3ccsc3)no2)n1` (configuration not stated) it was 46.8%; in that of `Cc1nn(C)c(Cl)c1CNCc1cccnc1N1CCOCC1`, 41.8%.
As for `O=C(NCCc1nnc2n1CCC2)NCC1(c2ccc(F)cc2)CC1`, the INHIBITION stood at 9.63%.
For `CN(CC1CCN(CCO)CC1)CC(O)c1ccc(F)cc1` (configuration not stated) the value was 34.1%; for `Cc1nc(CN2CCC3(CCCN(Cc4cnn(C)c4)C3)C2=O)cs1` (configuration not stated), -0.912%; for `CC(=O)NCc1ccc(C(=O)N2CCCCC2Cn2cccn2)o1` (configuration not stated), 61.7%.
For `CN(Cc1ccccc1)C(=O)CCNS(=O)(=O)c1cccnc1` the value was -17.6%; for `CCOCc1cc(CN2CCn3c(CO)nnc3C2)ccc1OC`, -38.2%; for `O=C(CCn1cc(Cl)cn1)N1CCCC(O)(CO)CC1` (configuration not stated), -15.6%.
In the case of `CCNc1nc(-c2cccnc2)c(-c2ccnc(NS(C)(=O)=O)n2)s1` it was 47.1%.
As to `COc1ccc(-c2noc(CN3CC(n4cccn4)C3)n2)c(OC)c1`, the INHIBITION is -18%.
`O=C(Cc1cccs1)NCc1ccnc(OC2CCOCC2)c1`: the INHIBITION is reported as -32.8%.
With `CNS(=O)(=O)c1ccc(CNC(=O)C2CCCN(C)C2)cc1` (configuration not stated), the INHIBITION came out at -34.8%.
For `CCn1cc(S(=O)(=O)NC2(CN3CCOCC3)CCCCC2)c(C)n1` the value was -10.5%; for `Cc1cc(N(C)C)nc(N2CCCC2c2ccccn2)n1` (configuration not stated), -30%.
In the case of `O=C(Cc1nc(-c2ccncc2)n[nH]1)N1CCOCC1` it was 78.8%.
In the case of `O=C(NCC1CCOC1)Nc1ccc(Oc2ccc(F)cc2)nc1` (configuration not stated) it was 3.67%; in that of `Cc1ccc(N2C[C@H]3OCC[C@H]3[C@H](C(=O)NCC3CC3)C2)nn1`, 49.7%.
For the compound `COCCN1C[C@H]2CCC[C@@H](CNc3ncccn3)[C@H]2C1`, the INHIBITION turned out to be 77.4%.
For `Cc1nn(C)c(C)c1C(=O)NCc1cc(N(C)C)nc2ccccc12` the value was -21.1%; for `CC(C)c1noc(C2CCCN2S(=O)(=O)N2CCCCCC2)n1` (configuration not stated), -31.7%.
For `CN(C)S(=O)(=O)N1CCOCC1CC(=O)NCCOc1ccccc1` (configuration not stated) the value was 23.5%; for `NC(=O)CNC(c1ccccc1)c1ccc(OC(F)F)cc1` (configuration not stated), -11.9%.
For `c1csc(CN2Cc3[nH]nc(COCC4CC4)c3C2)c1` the value was 46.7%.
As for `Cc1occc1C(=O)N1C[C@@H]2OCCN(C(C)C)[C@@H]2C1`, the INHIBITION is on record as 15.9%.
For `CNc1ccc(C2CN(c3nc(C)cc(C)n3)CCO2)nc1` (configuration not stated), the INHIBITION is recorded as -7.9%.
In the case of `CCc1cnc(NCCCOC2CCCC2)nc1` it was -27%; in that of `Cc1cnn(CC2CCCCN2CC(=O)N(C)Cc2ccc(C)o2)c1` (configuration not stated), 53.4%.
In the case of `Cc1ccc(C(=O)NC2CCN(CC(=O)N(C)c3ccccc3)CC2)o1`, the INHIBITION was 7.27%.
With `COc1ccc(CN2CCOCC3(CCN(C4CCOCC4)C3)C2)cc1` (configuration not stated), the INHIBITION was 11.6%.
For `Cc1cc(Cl)ccc1-n1ncc(C(=O)NCC2COC(C)(C)O2)c1N` (configuration not stated) the value was -15.2%; for `CCNc1cc2c(nn1)CCN(C(=O)CCc1c(C)noc1Cl)C2`, 0.411%.
In the case of `CCCc1ccc(S(=O)(=O)Nc2ccc(=O)n(C)c2)cc1` it was 81.1%.
For `N#Cc1ccc(S(=O)(=O)NC(=O)C2CC2)c(C(F)(F)F)c1` the value was 54.9%; for `O=C(CCn1c(C(F)(F)F)cc2cccnc21)NC1CCCC1`, 8.72%.
As to `O=C(CCn1cccn1)N1CCC(c2nnc(-c3ccsc3)o2)CC1`, the INHIBITION was determined as 5.86%.
For `O=C(NC1CC1)C1=CC2(CCN(CCO)CC2)c2ccccc21` the value was 28.4%; for `COCCN1CC2(CCOCC2)c2cc(NC(=O)C3CC=CC3)ccc21`, 76.5%.
For `CCOCC1c2c(ncn2C(C)C)CCN1C(=O)CC` (configuration not stated) the value was 29.8%; for `COc1ccc(CN2C[C@H]3CC[C@@H](C2)N(S(C)(=O)=O)C3)cc1`, 15.7%; for `Cc1ccccc1OCC(O)CN1CCC(Cn2cccn2)CC1` (configuration not stated), 17.5%.
For `Cc1c(C(=O)N2CCC(c3nc(C)n4ccsc34)CC2)cnn1C` the value was 42.6%; for `CC(=O)N1CCCN(C(=O)NCc2cccnc2OC(C)C)CC1`, -40.2%; for `O=C(O)c1cccnc1N1CCN(Cc2ccc(F)cc2)C(CCO)C1` (configuration not stated), 68.6%.
As to `Cc1ccc(C(=O)N2CCOC(c3nc(-c4ncccn4)no3)C2)cc1` (configuration not stated), the INHIBITION was 11.1%.
With `CCCN1Cc2ccccc2NC(=O)C12CCNC2` (configuration not stated), the INHIBITION came out at 38.3%.
On to `CC(=O)NCC(=O)N1CCc2[nH]c(-c3ccccc3)nc2C1`, for which the INHIBITION is on record as 43%.
For the compound `CN(C)[C@H]1CCCCN(C(=O)CCc2csc(N)n2)C1`, the INHIBITION came to 16.8%.
With `Cc1noc(NC(=O)c2ccc(C)c(F)c2)n1`, the INHIBITION was determined as 59%.
In the case of `O=C(c1cnc2ccc(F)cc2c1NCc1ccco1)N1CCCC1` it was 37.2%.
As for `COc1cccc(CC2CCCN2CC(N)=O)c1` (configuration not stated), the INHIBITION amounted to 35%.
Turning to `CC(C)c1nc(CN2CCOC(Cn3cncn3)C2)cs1` (configuration not stated), the INHIBITION amounted to -33.9%.
In the case of `CN(CCOc1ccc(Br)cc1)Cc1cscn1` it was -62.6%.
For `COc1cc(C)sc1C(=O)NCCC(=O)N(C)c1ccccc1` the value was 78.2%; for `COc1c(C2CCCN2Cc2nnc(C3CC3)n2C)c(C)nn1C` (configuration not stated), 5.94%.
For `Cc1ccc(C(=O)Nc2cn[nH]c2)cc1` the value was 31.005%; for `COc1ccc(C(=O)O)cc1-c1cccc2c1CCNC2`, 21.2%; for `Cn1cnc2cc(C(=O)NS(=O)(=O)c3ccccc3Cl)ccc21`, -32.1%.
In the case of `COCCN1CCOCC12CCN(c1nccs1)CC2`, the INHIBITION is reported as 53.9%.
In the case of `CC(C)Oc1ccc(CNC(=O)CCN2C(=O)CCC2=O)cc1F` it was -38.75%.
In the case of `Cn1ccnc1CN1CCC(CNS(=O)(=O)c2cccnc2)C1` (configuration not stated) it was 58.3%; in that of `Cn1cc(CN2C[C@H]3CCC[C@@H](CNc4ncccn4)[C@H]3C2)cn1`, 31.2%; in that of `CC(C)CNC(=O)C1=NOC2(CCN(Cc3ccoc3)C2)C1` (configuration not stated), -4.26%.
In the case of `CC(C)Nc1ccc2c(c1)C1(CCOCC1)C(=O)N2c1ccsc1` it was 52.3%; in that of `Cc1ccc(CN2CC[C@H]3CO[C@H](CN(C)Cc4ccco4)[C@H]3C2)s1`, 18.7%.
For `CCc1cc(N[C@@H](CO)C(N)=O)n2nc(C)c(C)c2n1`, the INHIBITION came out at 54.4%.
`COc1cc(-c2cc(-c3ccn(C)c3)nc(N)c2C#N)cc(OC)c1O`: the INHIBITION was 71.2%.
In the case of `Cc1ccnc(NC(=O)C2CCN(CCCc3cn[nH]c3)CC2)c1` it was 54.5%; in that of `c1c(CN2CCCCC2)nc2n1CCNC2`, -46.4%.
Take `CCCc1n[nH]c(C2CN(CCNS(C)(=O)=O)CCO2)n1` (configuration not stated): the INHIBITION came to -69%.
In the case of `O=S1(=O)NC(=CSCc2ccccc2)Nc2ccccc21` it was 38%.
In the case of `Cc1nc(CCCNC(=O)c2c(F)cccc2Br)n[nH]1` it was 39.6%.
In the case of `CCC(CNc1ncnc2oc(C)nc12)Cc1ccccc1` (configuration not stated) it was 59.5%; in that of `O=c1[nH]c2cn(-c3cccc(F)c3)c(=O)n2n1Cc1ccccc1Cl`, 20.6%; in that of `CS(=O)(=O)N1CCN(c2ccc(Nc3ccccn3)nn2)CC1`, 21.5%.
Take `Cn1ccnc1NC[C@@H]1CCC[C@@H]2CN(Cc3nccs3)C[C@@H]21`: the INHIBITION came to 29%.
